Compound activity from PubChem BioAssay.
LYPLA1 counter: counter-screen for PME1 inhibitors: inhibitors of human LYPLA1; recombinant LYPLA1, FP-Rh probe fluorescence polarization; 0.16% of 320,000 active; inhibition, % at 5.9 µM; AID 2174;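 active = inhibition above the mean of all tested compounds plus 3 SD, set per campaign, cut at about 14% in these data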;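 also: inhibitors block serine hydrolase probe labeling of LYPLA1 so polarization falls; 0% = enzyme with DMSO and 100% = wells lacking LYPLA1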
PP1 inh: PP1-alpha (human) inhibition in PP5 counter-screen; 0.9% of 320,000 active; purified PP1alpha, OMFP fluorescence; inhibition, % at 6.7 µM; P62136;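 active = inhibition above the mean inhibition of all tested compounds plus 3 SD, computed separately for each screening campaign, cut at about 15% in these data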
PP5 primary: blocks human protein phosphatase 5 activity | purified PP5c, OMFP substrate fluorescence | AID 1987 | 0.18% of 320,000 active | inhibition, % at 6.7 µM | P53041;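 active = inhibition above the campaign's mean inhibition across all tested compounds plus 3 SD, cut at about 9.5% in these data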;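 also: 0% = DMSO only and 100% = 100 µM cantharidin control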
Target sequence (P53041 whole entry, looked up): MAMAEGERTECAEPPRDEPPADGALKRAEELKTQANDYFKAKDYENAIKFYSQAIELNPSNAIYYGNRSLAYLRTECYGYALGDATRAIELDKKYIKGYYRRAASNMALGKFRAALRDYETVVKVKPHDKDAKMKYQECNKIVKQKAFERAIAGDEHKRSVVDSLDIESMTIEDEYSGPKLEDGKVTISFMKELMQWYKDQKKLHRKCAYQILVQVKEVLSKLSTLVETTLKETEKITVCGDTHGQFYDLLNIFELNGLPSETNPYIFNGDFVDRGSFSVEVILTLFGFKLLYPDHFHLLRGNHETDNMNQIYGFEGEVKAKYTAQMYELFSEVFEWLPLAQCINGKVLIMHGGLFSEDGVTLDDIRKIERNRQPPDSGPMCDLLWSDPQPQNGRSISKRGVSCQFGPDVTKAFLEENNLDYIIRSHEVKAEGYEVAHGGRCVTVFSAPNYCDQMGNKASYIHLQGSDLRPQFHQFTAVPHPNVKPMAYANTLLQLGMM
PME-1 inh: blocks human protein phosphatase methylesterase 1 | Q9Y570 | recombinant PME-1, FP-Rh probe fluorescence polarization | inhibition, % at 5.9 µM | 0.53% of 320,000 active | AID 2130;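 active = inhibition above the campaign mean of all compounds plus 3 SD, cut at about 26% in these data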;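 also: competitive labeling of PME-1 active site by serine hydrolase directed probe; 0% = PME-1 with DMSO and 100% = wells lacking PME-1 enzyme; inhibitors block probe labeling so polarization falls and inhibition rises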
Fam108B counter: counter-screen for RBBP9 inhibitors: inhibitors of mouse Fam108B; recombinant Fam108B, FP-Rh probe fluorescence polarization; 0.33% of 300,000 active; AID 1947; inhibition, % at 9.51 µM;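 active = inhibition above the screen mean inhibition plus 3 SD, computed separately per campaign, cut at about 18% in these data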;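 also: inhibitors lower polarization as less probe binds the enzyme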
LYPLA2 inh: blocks human lysophospholipase 2, a PME1 counter-screen. O95372. recombinant LYPLA2, FP-Rh probe fluorescence polarization. inhibition, % at 5.9 µM. 0.38% of 320,000 active;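 active = inhibition above the screen-wide mean plus 3 SD, limit set per campaign, cut at about 26% in these data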;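 also: 0% = LYPLA2 with DMSO and 100% = wells lacking LYPLA2 enzyme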
Fam108b inh conf: Fam108b (mouse) hydrolase inhibition, confirmation assay | 44% of 930 active | recombinant Fam108b, FP-Rh probe fluorescence polarization | inhibition, % at 9.51 µM | shares compounds with Fam108B counter | AID 1978;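 active = inhibition above a limit from the primary screen, the mean over all compounds plus 3 SD, cut at about 19% in these data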;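 also: 0% = median of active Fam108b wells and 100% = catalytically dead S170A mutant; inhibitors free the probe so polarization falls as inhibition rises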
Fam108b inh: mouse ABHD17B inhibition; shares compounds with Fam108B counter; recombinant Fam108b, gel-based ABPP, fluorophosphonate probe; inhibition, % at 20 µM; 44% of 260 active; AID 588649; in the data active = inhibition above about 40%
* hit, by the source's call; . = no result shown. This is a sample that favours compounds with a hit; in the whole collection about 1.8% have one here.

SMILES | LYPLA1 counter | PP1 inh | PP5 primary | PME-1 inh | Fam108B counter | LYPLA2 inh | Fam108b inh conf | others
CCCC(C(=O)NC1CCCC1)N(Cc1ccccc1Cl)C(=O)c1snc(C(N)=O)c1N (stereo unspecified) | -3 | -2 | 2 | -2 | -3 | 3 | .
COc1cccc(OC)c1-c1nn2c(-c3cc(-c4ccccc4)n[nH]3)nnc2s1 | 0 | 59* | 5 | -22 | -14 | 12 | .
Cc1ccc(-c2ccc(/C=C3\C(=O)ON=C3c3ccccc3)o2)c([N+](=O)[O-])c1 | 6 | 17* | 4 | 11 | 22* | 6 | 7
O=C(CCn1cccn1)Nc1ccc2c(c1)OCO2 | -3 | 0 | -2 | 8 | 18* | 6 | 6
C/C(=N\Nc1ccc(C(=O)O)cc1)c1ccc2c(c1)Nc1ccccc1S2 | 9 | 6 | 4 | 28* | 30* | 12 | 27*
COc1ccc(CC(=O)N2CCc3cc(OC)c(OC)cc3C2C)c(OC)c1 (stereo unspecified) | 3 | 1 | -2 | 4 | 3 | 2 | .
C=CCn1c(C(CC)CC)nc2ccccc21 | 1 | 1 | 2 | -2 | 2 | 5 | .
O=C(NNC(=O)c1ccc(-c2ccccc2)cc1)Nc1ccc(F)cc1F | -1 | 9 | -2 | -3 | -6 | -2 | .
O=C1C(Cl)=C(Nc2ccc3cn[nH]c3c2)C(=O)c2ccccc21 | 0 | 6 | 4 | 29* | 20* | 15 | 31* | Fam108b inh=70*
Cc1cccc(C)c1NC(=O)CN1CCN(C(=O)CNC(=O)c2ccc(N3CCCC3=O)cc2)CC1 | -2 | -3 | 2 | -4 | . | 1 | .
Cc1nc2scc(-c3cccs3)c2c(=O)[nH]1 | 1 | -5 | 4 | -1 | 10 | -2 | .
COc1cccc(/C=N/NC(=O)c2cc3c(OC)ccc(OC)c3[nH]2)c1O | -1 | 16* | 2 | 42* | 27* | 5 | 14
COc1ccc(CNC(=O)CCNS(=O)(=O)c2cc(Br)cnc2N)cc1 | 1 | 1 | 1 | 3 | -4 | 1 | .
COc1ccc(C(=O)/C=C/C(=O)N(Cc2ccccc2OC)C(C(=O)NC2CCCCC2)c2ccncc2)c(O)c1 (stereo unspecified) | -3 | 4 | 0 | -4 | -1 | 0 | .
O=C(CN1CCN(C(=O)c2cccc(S(=O)(=O)N3CCCC3)c2)CC1)Nc1ccccc1Cl | -2 | 0 | 2 | 11 | . | 4 | .
C1=C(CCNc2ncnc3c2[nH]c2ccccc23)CCCC1 | -10 | 8 | 1 | 45* | 21* | -8 | 8
Cn1cc(S(=O)(=O)N2CCc3ccccc32)cc1C(=O)NC(C)(C)C | 3 | -1 | 2 | 2 | -1 | -1 | .
COc1ccc(/C=N/NC(=O)c2cc(C34CC5CC(CC(C5)C3)C4)[nH]n2)cc1O | -12 | 10 | 1 | -8 | 24* | -13 | 3
N#CC/C(N)=N/Nc1nc2ccccc2nc1Cc1ccccc1 | -10 | 5 | 5 | 33* | 46* | 10 | 24*
COc1cc2c(cc1OC)CN(CCC(C)c1ccc(Cl)cc1)CC2 (stereo unspecified) | -3 | 1 | 1 | 2 | 9 | -3 | .
O=C(O)c1cccc2c1-c1ccccc1/C2=N\Nc1ccccc1 | 2 | 1 | -1 | 4 | 1 | 3 | .
O=[N+]([O-])c1ccc(O)c(/C=N\N=C2c3ccccc3-c3ccccc32)c1 | 3 | -3 | -1 | 13 | 21* | 2 | 6
Nc1cccnc1Sc1cccc(Cl)c1 | 1 | -2 | -2 | -4 | 4 | 5 | .
COc1ccccc1/C=C1\S/C(=N/NC(=O)c2cccc(Br)c2)NC1=O | 0 | 14 | -1 | 8 | 21* | 2 | 17
CC(C)OC(=O)c1sc2nc(-c3ccccc3)ccc2c1N | -3 | 3 | 4 | 7 | 7 | 0 | .
SMILES | LYPLA1 counter | PP1 inh | PP5 primary | PME-1 inh | Fam108B counter | LYPLA2 inh | Fam108b inh conf | others
O=C(c1ccco1)N1CCN(C(=O)c2cn(-c3ccccc3)nc2-c2ccccc2)CC1 | -3 | -6 | 0 | 4 | . | -2 | .
Cn1c(=O)c(Nc2ccc(O)cc2)c2c3c(cccc31)C(=O)c1ccccc1-2 | 6 | 9 | 4 | 36* | 23* | 10 | 22*
COc1ccc(NC(=S)NNc2ccc([N+](=O)[O-])cc2S(=O)(=O)Nc2ccc(C)cc2C)cc1 | -10 | 6 | -3 | 22 | 32* | -4 | 11
O=C(Nc1cccc(S(=O)(=O)N2CCOCC2)c1)C1CCN(S(=O)(=O)c2ccccc2)CC1 | -4 | -4 | -3 | 3 | . | -2 | .
NC(=O)C1(N2CCCCC2)CCN(C(=S)Nc2ccccc2)CC1 | 3 | -2 | 2 | 9 | -2 | 4 | .
NC(=O)CC(NC(=O)c1ccccc1)c1ccc(NCCc2cccc(F)c2)c([N+](=O)[O-])c1 (stereo unspecified) | -5 | 5 | 3 | -1 | -1 | 0 | .
Oc1c(Br)cc(/C=N/n2c(-c3ccccc3)n[nH]c2=S)c(Br)c1O | -8 | 4 | 3 | -8 | 34* | 6 | 41*
O=C(O)c1cccc(Oc2ccc([N+](=O)[O-])cc2)c1 | -3 | 9 | 0 | -5 | -2 | 1 | .
O=C(NCCc1c[nH]c2ccccc12)OCCCCOC(=O)NCCc1c[nH]c2ccccc12 | -6 | 0 | 5 | 9 | 23* | 8 | -3
COc1cc(OC)c(C(=O)OCC(=O)Nc2c(C)n(C)n(-c3ccccc3)c2=O)cc1OC | 0 | -2 | 1 | 2 | . | 0 | .
Cc1ccc(C)c(S(=O)(=O)Nc2cc(SCC(=O)O)c(O)c3ccccc23)c1 | 4 | 3 | 1 | 28* | 29* | 35* | -10
COC(=O)c1ccc(CNC(=O)c2ccc(OC)c(S(=O)(=O)NC3CCCC3)c2)cc1 | 1 | -3 | 2 | 16 | . | 8 | .
O=C(Nc1ccccc1F)Nc1cccc2ccc(O)cc12 | -7 | -1 | 2 | 34* | 18* | 0 | 13
Oc1c(Br)cc(C=Nc2ccc3nc(-c4ccccc4)[nH]c3c2)c(O)c1Br | -23 | 10 | 2 | 35* | 33* | -21 | 10
O=S(=O)(NCC(c1ccc2c(c1)OCO2)N1CCN(c2ccccc2)CC1)c1ccccc1 (stereo unspecified) | -1 | 0 | 2 | 3 | -1 | 5 | .
O=C(Nc1cccc([N+](=O)[O-])c1)c1cccc(C(=O)Nc2cccc([N+](=O)[O-])c2)c1 | -4 | -6 | 1 | 1 | -2 | -2 | .
COc1ccc(C=NNC(=O)c2cc(O)c(O)c(O)c2)cc1COc1ccc(C(=O)OCC(C)C)cc1 | . | . | . | . | . | . | . | Fam108b inh=30
C=CCCN(Cc1ccccc1)S(=O)(=O)c1cc(Br)ccc1Br | 0 | 3 | 1 | -11 | . | 5 | .
